Measurements reported in ChEMBL document CHEMBL1157539, “Thousands of chemical starting points for antimalarial lead identification” (Nature, 2010).

Columns and labels:
Assay type in all cases: functional
Plasmodium falciparum [1] = experiment: GSK_TCMDC: Inhibition of Plasmodium falciparum 3D7 in whole red blood cells, using parasite LDH activity as an index of growth. Test compounds present at 2uM
Plasmodium falciparum [2] = experiment: GSK_TCMDC: Inhibition of Plasmodium falciparum Dd2 in whole red blood cells, using parasite LDH activity as an index of growth. Test compounds present at 2uM
HepG2 = experiment: GSK_TCMDC: Percent inhibition of human HepG2 cell line. Test compounds present at 10uM.

Compound `O=c1cc(NCCCNCc2[nH]c3cc(Cl)ccc3c2Cl)[nH]c2ccccc12` has an Inhibition (Plasmodium falciparum [1]) of 91%, an Inhibition (Plasmodium falciparum [2]) of 1% and an Inhibition (HepG2) of 5%.

`CCN(CC)CCNc1ccnc2[nH]c3ccc([N+](=O)[O-])cc3c12` gave an Inhibition (Plasmodium falciparum [1]) of 100%, an Inhibition (Plasmodium falciparum [2]) of 76% and an Inhibition (HepG2) of 6%.

`O=C(Cc1ccsc1)NCC(c1ccccc1Cl)c1c[nH]c2ccccc12` (stereo not drawn) was tested, and the Inhibition (Plasmodium falciparum [1]) was 86%, the Inhibition (Plasmodium falciparum [2]) was 71% and the Inhibition (HepG2) was 0%.

Compound `Cc1ccc(S(C)(=O)=O)cc1/C=C/C(=O)O` has an Inhibition (Plasmodium falciparum [1]) of 96%, an Inhibition (Plasmodium falciparum [2]) of 1% and an Inhibition (HepG2) of 0%.

In the case of `CN1CCC(N(C)C(=O)C=Cc2cn(-c3ccccc3)nc2-c2cc3ccccc3o2)CC1.Cl`, the Inhibition (Plasmodium falciparum [1]) is reported as 92%, the Inhibition (Plasmodium falciparum [2]) is reported as 5% and the Inhibition (HepG2) is reported as 38%.

`COc1ccc2nc(C)cc(Nc3ccc(N4CCN(C)CC4)cc3)c2c1` showed an Inhibition (Plasmodium falciparum [1]) of 100%, an Inhibition (Plasmodium falciparum [2]) of 3% and an Inhibition (HepG2) of 1%.

With `O=C(Nc1cccc(Cl)c1)N[C@H]1CCN(Cc2ccc(OCCCN3CCCCC3)cc2)C1` the Inhibition (Plasmodium falciparum [1]) was 99%, the Inhibition (Plasmodium falciparum [2]) was 0% and the Inhibition (HepG2) was 15%.

`COc1ccc2nc(NC(N)=NC(=O)Nc3ccccc3)nc(C)c2c1` showed an Inhibition (Plasmodium falciparum [1]) of 90%, an Inhibition (Plasmodium falciparum [2]) of 15% and an Inhibition (HepG2) of 3%.

Work on `COc1ccc(-n2cc(C(=O)c3cc(Br)ccc3O)cc(C#N)c2=O)cc1Cl` yielded an Inhibition (Plasmodium falciparum [1]) of 99%, an Inhibition (Plasmodium falciparum [2]) of 23% and an Inhibition (HepG2) of 29%.

In the case of `Cc1nnc2c(NC(=O)NC3CCCC3)cc3cc(-c4ccc(CN5CCCCC5)cc4)ccc3n12`, the Inhibition (Plasmodium falciparum [1]) is reported as 99%, the Inhibition (Plasmodium falciparum [2]) is reported as 93% and the Inhibition (HepG2) is reported as 100%.

`CS(=O)(=O)c1ccc(CCNCc2ccc(-c3ccc(CN(C(=O)C4CCCC4)C4CCN(Cc5ccccc5)CC4)cc3)nc2)cc1.O=C(O)C(F)(F)F` gave an Inhibition (Plasmodium falciparum [1]) of 91%, an Inhibition (Plasmodium falciparum [2]) of 20% and an Inhibition (HepG2) of 24%.
